M18AAP inhibitor: PfM18AAP inhibitors, malaria aminopeptidase, primary screen, biochemical, QFRET, recombinant enzyme. actives 1.2% (n = 290,000). H-Glu-NHMec fluorogenic cleavage. inhibition, % at 7.35 µM;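 active means inhibition above the campaign mean inhibition over all tested compounds plus 3 SD, cut at about 28% in these data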;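 further: 0% = plate median of test compound wells and 100% = 2 mM ZnCl2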
CendR NRP1 mod: modulators of CendR peptide binding to NRP-1, primary screen, biochemical, fluorescence polarization, uHTS | Neuropilin-1 (Homo sapiens), O14786 | FAM-RPARPAR peptide binding to NRP-1 | inhibition, % at 25 µM | actives 0.85% (n = 360,000);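 active means inhibition or corrected inhibition above about 18%, plus a signal ratio from 0.5 to 1.5, limit read from the data, passing the limit was not always enough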
Target sequence (O14786 whole entry, looked up): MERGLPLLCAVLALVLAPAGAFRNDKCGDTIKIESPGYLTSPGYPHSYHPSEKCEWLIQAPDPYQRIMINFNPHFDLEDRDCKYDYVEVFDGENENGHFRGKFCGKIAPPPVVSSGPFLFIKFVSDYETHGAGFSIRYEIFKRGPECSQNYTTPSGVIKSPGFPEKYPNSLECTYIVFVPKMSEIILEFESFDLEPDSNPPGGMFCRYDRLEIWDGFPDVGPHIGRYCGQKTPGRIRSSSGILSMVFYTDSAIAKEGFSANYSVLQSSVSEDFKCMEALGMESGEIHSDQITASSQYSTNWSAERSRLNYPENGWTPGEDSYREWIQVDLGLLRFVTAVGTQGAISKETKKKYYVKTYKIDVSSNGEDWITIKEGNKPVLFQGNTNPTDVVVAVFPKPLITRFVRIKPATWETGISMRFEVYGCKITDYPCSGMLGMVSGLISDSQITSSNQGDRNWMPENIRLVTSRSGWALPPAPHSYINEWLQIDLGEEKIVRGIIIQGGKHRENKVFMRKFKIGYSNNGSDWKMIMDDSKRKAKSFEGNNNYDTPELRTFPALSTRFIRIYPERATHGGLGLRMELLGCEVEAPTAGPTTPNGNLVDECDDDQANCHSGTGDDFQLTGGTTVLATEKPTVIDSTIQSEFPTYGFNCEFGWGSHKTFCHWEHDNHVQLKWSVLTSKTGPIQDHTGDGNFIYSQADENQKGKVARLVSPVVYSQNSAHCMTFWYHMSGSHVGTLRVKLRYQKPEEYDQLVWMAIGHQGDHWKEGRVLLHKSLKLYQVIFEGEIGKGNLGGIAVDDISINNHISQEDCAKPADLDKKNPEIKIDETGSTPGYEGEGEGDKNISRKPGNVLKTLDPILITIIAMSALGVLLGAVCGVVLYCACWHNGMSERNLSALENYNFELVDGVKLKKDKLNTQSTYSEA
APOBEC3A inh: APOBEC3A ssDNA deaminase inhibitors, primary screen, selectivity assay for APOBEC3G inhibitor project, biochemical, FAM/TAMRA oligo cleavage fluorescence | inhibition, % at 20 µM | DNA dC->dU-editing enzyme APOBEC-3A (Homo sapiens), P31941 | recombinant A3A, FAM/TAMRA ssDNA deamination fluorescence | AID 493011, 2011 | actives 0.41% (n = 330,000);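 active means at least 40% inhibition at 20 µM here, with at most 30% in a related deaminase screen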;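 further: plate controls were A3A with DMSO for no effect and wells lacking A3A enzyme for full effect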
APOBEC3G inh: APOBEC3G DNA deaminase inhibitors, primary screen, biochemical, fluorescence, single-stranded DNA substrate, uHTS; actives 0.28% (n = 330,000); AID 493012, 2011; inhibition, % at 20 µM; recombinant A3G, ssDNA deamination FAM/TAMRA fluorescence;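 active means inhibition of at least 40% at 20 µM, with no more than 30% in the related APOBEC3A deaminase screen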;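 further: plate controls were DMSO wells with A3G for no effect and wells lacking A3G enzyme for full effect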
Yeast superoxide: reduction of superoxide in aged yeast, primary screen, HTS; S. cerevisiae aged cells, superoxide DHE fluorescence; hits give low values; AID 2690, 2010; superoxide response (% of plate mean), % at 10 µM; actives 0.18% (n = 330,000);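 active means superoxide response under a set limit, about three screen SD below normal, cut at about 65% in these data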;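 further: yeast aged for seven days with compound at 30 °C before DHE staining; 100% = average MFI of all compound-treated wells on the plate with controls excluded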
ALR inh: inhibitors of human ALR sulfhydryl oxidase, primary screen, biochemical, H2O2 detection, HRP-luminol luminescence, single point. FAD-linked sulfhydryl oxidase ALR (Homo sapiens), P55789. purified ALR, DTT oxidation. inhibition, % (no concentration beside the values). actives 3.8% (n = 290,000);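 active means mean replicate inhibition above about 79%, with every replicate also reaching it, limit read from the data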
Numbers without * were called inactive; . = no result given. Shown are actives, neighbours in structure and some others; about 5.2% of the full set was active somewhere.

SMILES | M18AAP inhibitor | CendR NRP1 mod | APOBEC3A inh | APOBEC3G inh | Yeast superoxide | ALR inh
O=C(CSc1ccccc1)NCCc1ccccc1 | -3 | -11 | 0 | -2 | 108 | -14
C=CCNC(=O)/C(C#N)=C\c1cc(Cl)c(O)c(OCC)c1 | 24 | -29 | . | . | 93 | 28
CC1(c2ccc3c(c2)OCO3)NC(=O)N(CC(=O)Nc2ccccc2)C1=O (stereo not drawn) | . | 2 | 3 | -6 | . | .
Cc1cccc(N2CCN(C(=O)C(C)C)CC2)c1C | 8 | 4 | -4 | -7 | 135 | 2
Cc1ccc2nc(NC(=O)CN3C(=O)C4CC=CCC4C3=O)sc2c1 (stereo not drawn) | 3 | 6 | -1 | 1 | 105 | -4
CC(=O)c1sc(Nc2ccccc2)nc1C | . | -5 | . | . | . | .
COc1ccccc1N1CCN(c2ccc3c(c2)S(=O)(=O)c2cccc(C(=O)NCc4ccc(F)cc4)c2C3=O)CC1 | . | -91 | . | . | . | .
CC1CCCN(c2nc3ccccc3nc2C(C#N)S(=O)(=O)c2cccs2)C1 (stereo not drawn) | 1 | 1 | -1 | -1 | 99 | 97*
N#CC(c1ccc([N+](=O)[O-])cc1)C(CC(=O)c1ccccc1)c1ccccc1 (stereo not drawn) | . | 28* | . | . | . | .
COc1ccc(CC(C)Nc2cccc(SC)c2)cc1 (stereo not drawn) | 5 | -2 | -9 | -2 | 89 | 47
O=C(C[n+]1cccc(/C=N/O)c1)N(Cc1ccccc1)Cc1ccccc1 | -3 | -6 | -2 | -4 | 97 | -2
CCn1c(=O)n(CC)c2cc(N3CCCC3)c(NC(=O)c3ccccc3)cc21 | 14 | 2 | -3 | 12 | 106 | 97*
O=C(Nc1cccs1)NC1CCCC1 | -1 | -12 | 1 | 7 | 114 | 99*
COc1ccccc1NS(=O)(=O)c1cccc(C(=O)N/N=C2\CC(=O)CC(C)(C)C2)c1 | 9 | -56 | -3 | -2 | 112 | 92*
COC(=O)CCC(=O)OC1(C)C(=O)C=C2C=C(C3CC3)N(CCc3ccccn3)C=C2C1=O (stereo not drawn) | . | 30* | -4 | -12 | 105 | .
CC(=O)COc1ccccc1OC(=O)c1ccco1 | -6 | -6 | -2 | -5 | 93 | 19
CC(=O)N1CCCc2cc(S(=O)(=O)CCC(=O)N3CCN(c4cccc(C)c4)C(C)C3)ccc21 (stereo not drawn) | 6 | 5 | 0 | -5 | 100 | 12
FC(F)(F)C1=CC(c2ccc(Br)cc2)=NCCN1 | 10 | -3 | 0 | -3 | 101 | 100*
Cc1c2c(nc3ccccc13)CC(C)(C)CC2=O | -2 | 19 | -5 | -1 | 132 | 94*
CNC(=O)c1csc(-c2ccc(C)cc2)n1 | -13 | -1 | 0 | -3 | 78 | 99*
COc1cc(CC(=O)OCC(=O)N2C(C)CCCC2C)cc(OC)c1OC (stereo not drawn) | -8 | 26* | -4 | -8 | 101 | -5
COc1ccccc1Nc1ccc([N+](=O)[O-])cc1N | 31* | -24 | 1 | -4 | 95 | .
O=C(NCC1CCCO1)c1cc([N+](=O)[O-])ccc1Cl (stereo not drawn) | 4 | 3 | -1 | -3 | 93 | 95*
C/C(N)=C(/C#N)C(=O)COC(=O)c1ccccc1Oc1ccccc1 | 1 | -1 | 0 | -9 | 95 | .
CCOc1ccc(-c2c(C(=O)N/N=C(\C)c3ccccc3OC)nnn2-c2nonc2N)cc1 | 0 | -4 | 0 | -1 | 110 | 1
SMILES | M18AAP inhibitor | CendR NRP1 mod | APOBEC3A inh | APOBEC3G inh | Yeast superoxide | ALR inh
O=C(CSc1ncn[nH]1)NCCc1ccccc1 | 9 | 11 | -3 | -7 | 103 | -1
CN(C)/C=C1/N=C(c2ccccc2)OC1=O | 13 | 7 | -1 | -5 | 93 | -7
Cc1cccc(Nc2nnc(SCC(=O)Nc3ccc(C(=O)O)cc3)s2)c1 | -14 | -8 | -2 | -15 | 89 | 94*
NC(=O)CSc1nc2ccccc2c(=O)n1Cc1ccco1 | -3 | -1 | 1 | -2 | 97 | -17
Cc1ccc(C(=O)NC(=S)NNC(=O)c2ccccc2)cc1 | -8 | -4 | -9 | -3 | 171 | 98*
Nc1nc(N)nc(Cc2ccccc2O)n1 | . | 15 | -4 | -11 | 115 | 30
CC(Oc1ccccc1)C(=O)Nc1ccccc1O (stereo not drawn) | 12 | -9 | -3 | -7 | 95 | 90*
Oc1cc2c(cc1O)[C@@H](c1ccccc1)CNCC2 | 83* | -3 | . | . | . | .
O=C1CC/C=C\C[C@@H](CC(=O)N(CCO)Cc2ccccc2)C(=O)NCCO1 | . | 26* | 5 | -5 | 112 | -1
COC(=O)Cc1cc(=O)n(-c2nc3ccccc3[nH]2)[nH]1 | 3 | -3 | -4 | -2 | 92 | 59
Cc1cc(O)c2c(c1)C(=O)c1cccc(O)c1C2=O | 7 | . | . | . | . | .
CCOC(=O)C1=NOC(COc2ccccc2C=O)C1 (stereo not drawn) | 1 | -2 | 2 | -3 | 92 | 0
COc1cccc(C(=O)NNC(=O)CCN2CCN(c3ccccc3)CC2)c1 | . | 10 | 0 | -1 | 102 | 86*
COc1ccc(S(=O)(=O)N2CCCCC2)cc1NC(=O)c1ccc([N+](=O)[O-])o1 | -6 | 0 | 5 | -9 | 85 | .
Cc1ccc(S(=O)(=O)N2C(=O)CCC2C(=O)NCc2ccco2)cc1 (stereo not drawn) | -7 | 12 | -4 | -3 | 96 | -8
C[C@H]1CCC(=O)N([C@H](CC#N)Cc2ccccc2)CC1 | -15 | -4 | -5 | -4 | 97 | -4
CSc1ccc(-c2nc3cnccn3c2Nc2ccc3c(c2)OCO3)cc1 | 13 | -7 | -1 | -1 | 92 | 100*
O=c1oc2cc(O)ccc2c2ccccc12 | -2 | -10 | 0 | -4 | 89 | 88*
O=C(Cn1cc2c(n1)CCCCC2)Nc1c(F)c(F)cc(F)c1F | -1 | -7 | 5 | -4 | 102 | -23
O=C(NCC(=O)N1CCN(c2ccccc2)CC1)c1ccco1 | -7 | 27* | -4 | -3 | 121 | 61
CCCCCCOc1ccc(/C=c2\s/c(=C(/C#N)C(=O)NCc3ccco3)n(-c3ccccc3)c2=O)cc1 | 3 | -23 | -3 | -6 | 85 | -4
Nc1nnc(SCC(=O)NC2CCCCCCC2)s1 | . | 7 | -4 | -6 | 100 | 5
COc1ccc(C=Nc2ccc3[nH]ncc3c2)c(O)c1 | 0 | -10 | 0 | -3 | 81 | 90*
COc1ccc(C2SCC(C(=O)O)N2C(C)=O)cc1 (stereo not drawn) | -11 | 13 | 1 | -4 | 88 | -5
COc1ccc(CCC(=O)N2CCCC(Nc3ccc(OC)cc3)C2)cc1 (stereo not drawn) | 4 | -49 | -4 | 1 | 91 | 99*
CC[n+]1c(/C=C/c2cc([N+](=O)[O-])ccc2O)ccc2ccccc21 | 10 | -4 | 7 | -11 | 115 | -50

Bioassay records deposited in PubChem BioAssay by several laboratories.
